An excerpt weighted towards active compounds, which were near 22% of everything screened.
Measles CPE – protection of cells from measles virus. Measles virus-infected cells, CPE protection, absorbance. protection (pct of control), % at 4 µM. hit rate 1.5% among 140,000. AID 841; in the data active = protection mostly above about 24%, no sharp cut-off; inactive = mostly below about 26%
CYP2C19 inh – inhibitors of human CYP2C19; P33261; CYP2C19 Supersomes, luciferin-H EGE luminescence, 30 min; inhibition, % at 5 µM; hit rate 21% among 96,000; AID 778;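 active = CYP2C19 inhibition above a set limit at 5 µM in the primary screen, cut at about 50% in these data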;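 also: plate controls were negative control wells for no effect and 2.5 mM tranylcypromine positive control for full effect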
Target sequence (P33261 whole entry, looked up): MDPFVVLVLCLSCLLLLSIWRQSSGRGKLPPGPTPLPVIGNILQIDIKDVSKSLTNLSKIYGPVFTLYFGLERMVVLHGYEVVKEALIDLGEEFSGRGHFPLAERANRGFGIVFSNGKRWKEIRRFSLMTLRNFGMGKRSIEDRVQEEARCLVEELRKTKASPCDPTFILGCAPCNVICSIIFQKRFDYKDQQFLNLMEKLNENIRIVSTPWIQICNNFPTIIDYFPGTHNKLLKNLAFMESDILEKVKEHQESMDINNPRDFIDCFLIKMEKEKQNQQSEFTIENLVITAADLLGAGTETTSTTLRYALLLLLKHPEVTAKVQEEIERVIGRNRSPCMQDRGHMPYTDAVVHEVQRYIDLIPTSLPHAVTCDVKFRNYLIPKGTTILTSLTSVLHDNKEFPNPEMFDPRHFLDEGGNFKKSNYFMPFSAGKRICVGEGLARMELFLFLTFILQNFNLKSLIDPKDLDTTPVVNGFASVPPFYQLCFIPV
CYP2C9 inh – inhibitors of human CYP2C9; CYP2C9 Supersomes, luciferin-H conversion, luminescence; hit rate 20% among 96,000; P11712; inhibition, % at 5 µM;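 active = blocking of liver enzyme CYP2C9 beyond about 50% at 5 µM, limit read from the data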
CYP2C9 activ – CYP2C9 (human) activation; P11712; recombinant CYP2C9, luciferin-H conversion, luminescence; hits give high values; factor 1 = untreated enzyme, 0 = blocked; activation factor at 5 µM; hit rate 1.4% among 96,000; AID 1024;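 active = activation factor of 2 or more for CYP2C9 at a 5 µM dose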;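 also: 0 = sulfaphenazole-blocked wells and 1 = vehicle-only wells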
CYP2C19 act – increases human CYP2C19 enzyme activity. P33261. recombinant CYP2C19, luciferin-H EGE luminescence; hits give high values; 0 = fully inhibited enzyme, 1 = untreated enzyme. activation factor at 5 µM. 96,000 tested, under 10 active. AID 1025;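 active = activation factor of at least 2 at 5 µM in the primary screen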;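 also: 0 = wells with 2.5 mM tranylcypromine and 1 = vehicle-only wells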
The depositor's hits bear a star; . = no result shown.

SMILES	Measles CPE	CYP2C19 inh	CYP2C9 inh	CYP2C9 activ	CYP2C19 act
O=C(CSc1nnnn1-c1ccccc1)Nc1ncc2c(n1)CC(c1ccco1)CC2=O (stereo not drawn)	5	.	.	.	.
COC(=O)c1c[nH]n2c(=O)cc(CCl)nc12	2	-8	24	0.8	1.1
CCOc1ccc2c(c1)s/c(=N\S(=O)(=O)c1ccc(OC)cc1)n2C(F)F	11	61*	45	0.6	0.4
CCOC(=O)c1[nH]c2ccccc2c1NC(=S)Nc1cccc(C)c1	2	.	.	.	.
Cc1ccc(C(=O)Nc2ccccc2-c2ccccc2)cc1[N+](=O)[O-]	0	37	50*	0.5	0.6
CC(C)OP(=O)(c1ccc(N(C)C)cc1)C(O)c1ccccc1 (stereo not drawn)	6	39	-6	1.1	0.6
CC/C(=C\C(=O)c1ccncc1)Nc1ccc(O)cc1	4	87*	41	0.6	0.1
CC(=O)c1cc(-c2ccccc2)n(CC(=O)Nc2cccc(C)c2)c1C	18	.	.	.	.
COc1ccc(Cn2nnnc2C(c2cccs2)N2CCSCC2)cc1 (stereo not drawn)	11	83*	59*	0.4	0.2
Cc1ccn2cc(CCNS(=O)(=O)c3ccc4c(c3)OCCO4)nc2c1	4	79*	-42	1.4	0.2
O=C(Nc1ccc(Cl)cn1)C1CCCN1S(=O)(=O)c1cccc2ccccc12 (stereo not drawn)	3	32	-21	1.2	0.7
c1ccc(CSc2nnc([C@@H]3CCCN3)o2)cc1	2	16	10	0.9	0.8
CCOc1ccc2nc(NC(NC(=O)CC)(C(=O)OC)C(F)(F)F)sc2c1 (stereo not drawn)	24	70*	44	0.6	0.3
COC(=O)CSc1nnc(C)n1-c1cccc(C#N)c1	2	-23	-18	1.2	1.2
Cc1ccc(C)c(OCCCCn2cnc3ccccc3c2=O)c1	2	31	-4	1	0.7
O=C(CN1CCSCC1)N1CCc2[nH]c3ccc(Br)cc3c2C1	6	93*	81*	0.2	0.1
COC(=O)c1sccc1NC(=O)CSc1nnnn1-c1ccccc1C	35	-10	-46	1.5	1.1
Cc1ccccc1C(=O)NNC(=S)NC(=O)COc1ccccc1	4	55*	89*	0.1	0.4
CCOC(=O)c1c(N)sc(N)c1C(=O)OCC	17	.	.	.	.
CCC(c1nnnn1CCc1ccccc1)N1CCN(c2ccc(OC)cc2)CC1 (stereo not drawn)	5	30	25	0.8	0.7
COc1ccc(NS(=O)(=O)c2ccc(NC(=S)NC(=O)C(C)C)cc2)cc1	32	79*	64*	0.4	0.2
O=C(CCc1nc(-c2cccs2)no1)NCc1ccc(F)cc1Cl	6	87*	66*	0.3	0.1
O=C(c1cccc(S(=O)(=O)N2CCCCC2)c1)N1CCCCC1	4	22	0	1	0.8
Cc1sc2nc(SCc3nc(-c4ccccc4)no3)n(-c3ccccc3)c(=O)c2c1C	15	.	.	.	.
CCn1c(SCC(=O)Nc2ccccc2-c2ccccc2)nnc1-c1ccoc1C	18	80*	86*	0.1	0.2
SMILES	Measles CPE	CYP2C19 inh	CYP2C9 inh	CYP2C9 activ	CYP2C19 act
OCCNc1ncnc2c1c(-c1ccccc1)c(-c1ccccc1)n2Cc1ccco1	15	41	56*	0.4	0.6
O=C(c1ccc2ccccc2c1)N1CCN(c2ccc(O)cc2)CC1	6	62*	18	0.8	0.4
N#Cc1c2n(c3c(=O)n(CC(=O)c4ccc([N+](=O)[O-])cc4)cnc13)CCCCC2	2	.	.	.	.
CCOc1ccc(N2C(=O)Nc3ccccc3C2(O)C(=O)NCc2ccc3c(c2)OCO3)cc1 (stereo not drawn)	36	19	-141	2.4*	0.8
O=C(Nc1cccc(-c2csc(-c3ccccc3)n2)c1)c1cccs1	18	51*	91*	0.1	0.5
Cc1ccc(NC(=O)Nc2ncccc2C)cc1	5	21	0	1	0.8
Oc1ccc(Br)cc1-c1nc2cnccn2c1NC1CCCCC1	4	77*	91*	0.1	0.2
CCCCNS(=O)(=O)c1ccc(OC)c2ncccc12	27	20	-23	1.2	0.8
Cc1ccc(SCC(=O)NC(=O)Nc2ccc3c(c2)OCCO3)c(C)c1	9	.	.	.	.
CCC(Oc1ccccc1)C(=O)Nc1cc(C)on1 (stereo not drawn)	16	36	46	0.5	0.6
c1ccc2nc(N3CCOCC3)c(N3CCOCC3)nc2c1	13	15	16	0.8	0.9
CCC(=O)N/N=C(\C)CC(=O)Nc1cccc([N+](=O)[O-])c1	2	.	.	.	.
CCC(=O)N1CCN(c2ccc(Cl)cc2NC(=O)c2ccc3c(c2)OCCO3)CC1	29	26	71*	0.3	0.7
